Source: article PMC4336329 (PLoS ONE, 2015)
About 14,000 (4.5%) of roughly 310,000 compounds showed an effect of 50% or more. Effects have a minus sign here. Only a selection was taken, and strong results are over-represented in it overall.

Target: human ether-à-go-go-related gene (hERG) potassium channel (human, UniProt Q12809)
Assay: primary screen, population patch clamp on CHO cells stably expressing hERG; higher = less effect of the substance
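Also: peak tail current of the secondary pulse compared with the same well before compound.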

Sequence of human ether-à-go-go-related gene (hERG) potassium channel (Q12809 whole entry, looked up): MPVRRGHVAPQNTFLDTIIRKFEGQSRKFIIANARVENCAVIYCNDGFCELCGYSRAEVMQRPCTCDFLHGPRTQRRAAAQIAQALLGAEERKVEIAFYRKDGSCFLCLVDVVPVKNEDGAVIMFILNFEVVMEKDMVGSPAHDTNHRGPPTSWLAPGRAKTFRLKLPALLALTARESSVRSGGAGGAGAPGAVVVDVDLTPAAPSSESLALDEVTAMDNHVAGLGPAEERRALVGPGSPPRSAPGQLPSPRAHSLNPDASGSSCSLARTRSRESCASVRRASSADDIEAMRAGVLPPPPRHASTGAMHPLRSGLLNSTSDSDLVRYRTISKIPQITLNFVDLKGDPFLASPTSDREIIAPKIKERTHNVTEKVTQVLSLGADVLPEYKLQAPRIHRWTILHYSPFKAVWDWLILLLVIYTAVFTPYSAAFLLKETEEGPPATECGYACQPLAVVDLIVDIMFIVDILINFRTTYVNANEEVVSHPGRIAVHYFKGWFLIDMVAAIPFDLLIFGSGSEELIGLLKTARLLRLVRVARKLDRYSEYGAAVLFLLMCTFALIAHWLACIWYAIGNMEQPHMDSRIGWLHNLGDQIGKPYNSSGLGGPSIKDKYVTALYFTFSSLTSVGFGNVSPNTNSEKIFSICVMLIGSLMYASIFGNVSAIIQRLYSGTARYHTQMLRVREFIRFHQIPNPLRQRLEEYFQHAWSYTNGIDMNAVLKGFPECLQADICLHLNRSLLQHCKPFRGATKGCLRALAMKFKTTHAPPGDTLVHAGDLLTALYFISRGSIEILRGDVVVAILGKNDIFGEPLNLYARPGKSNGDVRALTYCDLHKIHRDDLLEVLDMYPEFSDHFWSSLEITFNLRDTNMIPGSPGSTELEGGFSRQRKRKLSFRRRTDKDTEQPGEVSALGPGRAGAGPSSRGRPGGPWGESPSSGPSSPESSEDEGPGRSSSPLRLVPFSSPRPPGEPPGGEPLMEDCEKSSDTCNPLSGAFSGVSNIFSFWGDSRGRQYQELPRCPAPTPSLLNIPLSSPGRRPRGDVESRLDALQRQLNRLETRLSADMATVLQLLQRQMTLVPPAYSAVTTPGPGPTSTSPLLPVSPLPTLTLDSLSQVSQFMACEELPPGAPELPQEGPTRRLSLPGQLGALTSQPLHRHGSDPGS

First: COc1cccc(/C=N/Nc2cc(Cl)nc(C)n2)c1O
Second: COc1ccccc1/C=N/Nc1nccnc1Cl
The “hERG current change (%, negative = inhibition) at 10uM” value of the first is higher: 20.8% for the first, -11.5% for the second.

Compared with `COc1cc2c3c(c1OC)C1(C=CC(=O)C=C1)CC3N(C(=O)c1ccccc1)CC2` (stereo not shown), `COCCNC(=O)c1cccc(OC2CCN(Cc3ccc(F)c(OC)c3)CC2)c1` is higher in “hERG current change (%, negative = inhibition) at 10uM” value: -18.6% for the first, -16.2% for the second.

Going from `CCC(=O)NC(=S)Nc1ccc(NC(=O)COc2ccc(Cl)cc2Cl)cc1` to `Cn1c(CSCc2ccc(Cl)cc2)nnc1SCC(=O)Nc1nc2ccccc2s1`, the “hERG current change (%, negative = inhibition) at 10uM” value falls from 10.7% to 9.45%.

First: CC(=O)c1ccccc1OCc1ccc(S(=O)(=O)Cc2ccccc2)cc1
Second: CCOC(=O)c1c(N)n(Cc2ccccc2)c2nc3ccccc3nc12
The “hERG current change (%, negative = inhibition) at 10uM” value of the first is higher: -26.6% for the first, -29.6% for the second.

Compared with `Cc1ccc(/C=N/Nc2ccc(Cl)nn2)cc1`, `CSc1nccc(-c2nn(-c3ccc(C)cc3)ccc2=O)n1` is lower in “hERG current change (%, negative = inhibition) at 10uM” value: -0.808% for the first, -15% for the second.

Compared with `CCN(CC)S(=O)(=O)c1ccc(C(=O)OCC(=O)Nc2sc3c(c2C#N)CCCCC3)cc1`, `Cc1ccc(NS(=O)(=O)c2ccc(C(=O)N3CCCCCC3)cc2)cc1` is lower in “hERG current change (%, negative = inhibition) at 10uM” value: 8.12% for the first, -8.38% for the second.

Compared with `Cc1ccc(S(=O)(=O)Nc2ccc(C(=O)N3CCCC3)cc2)cc1`, `Cc1ccc(NS(=O)(=O)c2ccc(C(=O)N3CCC3)cc2)cc1` is higher in “hERG current change (%, negative = inhibition) at 10uM” value: -0.474% for the first, 15.7% for the second.

Going from `Cc1ccc(NS(=O)(=O)c2ccc(C(=O)N3CC(C)OC(C)C3)cc2)cc1` (stereo not shown) to `Cc1ccc(NS(=O)(=O)c2ccc(C(=O)N3CC(C)CC(C)C3)cc2)cc1` (stereo not shown), the “hERG current change (%, negative = inhibition) at 10uM” value falls from 14.2% to -58.7%.

Going from `CC(C)(C)c1ccc(S(=O)(=O)Nc2ccc(C(=O)N3CCCC3)cc2)cc1` to `Cc1ccc(C)c(SCC(=O)Nc2ccc(C)c(S(=O)(=O)N3CCOCC3)c2)c1`, the “hERG current change (%, negative = inhibition) at 10uM” value rises from -61.9% to -13.4%.

Going from `O=C(Nc1nnc(-c2ccco2)o1)c1ccc(Cl)s1` to `COCCCNC(=O)c1c(N)n(Cc2ccco2)c2nc3ccccc3nc12`, the “hERG current change (%, negative = inhibition) at 10uM” value falls from 8.23% to -2.08%.

Compared with `Cc1cc(Cl)c(OCCCSc2nc(C)cc(=O)[nH]2)c(Br)c1`, `COC(=O)c1c(SCc2cccc3ccccc23)nc(=O)[nH]c1C` is higher in “hERG current change (%, negative = inhibition) at 10uM” value: -10.3% for the first, 7.87% for the second.

Compared with `CCc1nnc(NC(=O)CSc2ncc(-c3ccccc3)[nH]2)s1`, `COCCCn1c(SCC(=O)NNC(=O)c2cccc(O)c2)nnc1-c1ccncc1` is higher in “hERG current change (%, negative = inhibition) at 10uM” value: 2.52% for the first, 5.74% for the second.

First: Cc1cccc(C(=O)NNC(=O)c2ccccc2-n2cccc2)c1
Second: COC(=O)C(Cc1ccccc1)NC(=O)c1cccc(S(=O)(=O)N(C)C)c1 (stereo not shown)
The “hERG current change (%, negative = inhibition) at 10uM” value of the first is higher: 11.7% for the first, 2.5% for the second.

First: COC(=O)c1c(SCC(=O)Nc2ccc(C)c(C)c2)nc(=O)[nH]c1C
Second: COC(=O)c1c(SCc2ccc(C#N)cc2)nc(=O)[nH]c1C
The “hERG current change (%, negative = inhibition) at 10uM” value of the first is higher: 2.16% for the first, -76.9% for the second.

First: CCOC(=O)c1c(C)n(C)c2ccc(OCC(O)CNC(CC)CO)cc12 (stereo not shown)
Second: CCCCOCCCn1c(N)c(C(=O)OC(C)COC)c2nc3ccccc3nc21 (stereo not shown)
The “hERG current change (%, negative = inhibition) at 10uM” value of the first is higher: -7.11% for the first, -9.66% for the second.

Going from `O=C(O)c1ccc(N=Cc2c(O)[nH]c(=O)[nH]c2=O)cc1` to `C=CCc1cccc(C=Nc2ccc(Br)cc2)c1O`, the “hERG current change (%, negative = inhibition) at 10uM” value falls from 8.59% to -4.96%.

Compared with `CC(C)CCN1CCN(CCCn2cccn2)CC1CCO` (stereo not shown), `CC(C)=CCN1CCN(CCCn2cccn2)CC1CCO` (stereo not shown) is lower in “hERG current change (%, negative = inhibition) at 10uM” value: -6.72% for the first, -11.8% for the second.

First: CCOc1ccccc1CN1CCN(CCCn2cccn2)CC1CCO (stereo not shown)
Second: CCOc1ccc(CN2CCN(CCCn3cccn3)CC2CCO)cc1 (stereo not shown)
The “hERG current change (%, negative = inhibition) at 10uM” value of the first is higher: -57.4% for the first, -80.1% for the second.

Compared with `CC(C)N1CCC(N2CCN(CCCn3cccn3)CC2CCO)CC1` (stereo not shown), `Cc1ccc(CN2CCN(CCCn3cccn3)CC2CCO)cc1` (stereo not shown) is lower in “hERG current change (%, negative = inhibition) at 10uM” value: -28% for the first, -66.9% for the second.

First: OCCC1CN(CCCn2cccn2)CCN1Cc1ccccc1 (stereo not shown)
Second: CN1CCN(C(=O)CC2C(=O)NCCN2Cc2ccc(-c3ccccc3)cc2)CC1 (stereo not shown)
The “hERG current change (%, negative = inhibition) at 10uM” value of the first is lower: -8.62% for the first, 2.25% for the second.

Compared with `Cc1cccc(NS(=O)(=O)c2cccc3cccnc23)n1`, `O=[N+]([O-])c1cccnc1NCCc1ccccc1` is lower in “hERG current change (%, negative = inhibition) at 10uM” value: 4.27% for the first, -18.9% for the second.

Going from `Cc1ccccc1-c1noc(N)c1C#N` to `CC(C)C(=O)NCCc1nc(-c2ccccc2Cl)no1`, the “hERG current change (%, negative = inhibition) at 10uM” value rises from 0.198% to 16.1%.

First: CCCOc1cc(C)c(S(=O)(=O)NC2CC(C)(C)NC(C)(C)C2)cc1C
Second: COC(=O)C1CN(C(=O)COc2cc(C)c(Cl)c(C)c2)c2ccccc2O1 (stereo not shown)
The “hERG current change (%, negative = inhibition) at 10uM” value of the first is lower: -15% for the first, 18.9% for the second.

First: Cc1cc(C)cc(C(=O)NCCn2cc(SCC(=O)N3CCOCC3)c3ccccc32)c1
Second: COC(=O)CSc1nnc(CNC(=O)c2ccc(S(=O)(=O)N3CCOCC3)cc2)n1C
The “hERG current change (%, negative = inhibition) at 10uM” value of the first is lower: -9.88% for the first, 23.7% for the second.

First: O=C(O)CNc1nc(Cl)ccc1[N+](=O)[O-]
Second: O=C(O)CNc1ncccc1[N+](=O)[O-]
The “hERG current change (%, negative = inhibition) at 10uM” value of the first is higher: 6.24% for the first, -86.1% for the second.

First: CNC(=O)C(=O)NCCN1CCN(S(=O)(=O)c2ccc3ccccc3c2)CC1
Second: COCCNC(=O)c1cccc(OC2CCN(Cc3ccc(C(=O)OC)cc3)CC2)c1
The “hERG current change (%, negative = inhibition) at 10uM” value of the first is higher: 29.3% for the first, -40.5% for the second.

First: CC[C@H]1CN(C)CCc2c([nH]c3ccccc23)C(=O)C[C@@H]1/C(=C\OC)C(=O)OC
Second: CC[C@H]1CN(C)C[C@@]2(C(=O)OC)Cc3c([nH]c4ccccc34)C(=O)C[C@@H]12
The “hERG current change (%, negative = inhibition) at 10uM” value of the first is lower: -69.5% for the first, 9.71% for the second.

First: CC[C@@H]1CN(C)[C@H]2Cc3c([nH]c4ccccc34)C(=O)C[C@@H]1[C@@H]2C(=O)OC
Second: O=C(OCCN=C1NS(=O)(=O)c2ccccc21)C1CC(=O)N(c2ccc(Cl)cc2)C1 (stereo not shown)
The “hERG current change (%, negative = inhibition) at 10uM” value of the first is higher: 11.8% for the first, -7.04% for the second.

First: FC(F)(F)c1cc(Oc2ccc(Cl)cc2)ncc1-c1nnc(-c2ccc(Cl)cc2)o1
Second: COC(=O)c1c(N)n(Cc2ccc(OC)cc2)c2nc3ccccc3nc12
The “hERG current change (%, negative = inhibition) at 10uM” value of the first is higher: 5.81% for the first, -34.1% for the second.

Compared with `O=C(OCCCN=C1NS(=O)(=O)c2ccccc21)C1CC(=O)N(c2ccc(Cl)cc2)C1` (stereo not shown), `O=C(OCCOCCN=C1NS(=O)(=O)c2ccccc21)C1CC(=O)N(c2ccccc2)C1` (stereo not shown) is higher in “hERG current change (%, negative = inhibition) at 10uM” value: -58.7% for the first, 13.1% for the second.

Compared with `CC1(C)CC(CC(=O)O)(c2ccc(F)cc2)CCO1` (stereo not shown), `O=C1NC(=O)C2(CCC(C(=O)O)C2)N1` (stereo not shown) is higher in “hERG current change (%, negative = inhibition) at 10uM” value: 3.33% for the first, 19.3% for the second.

Compared with `CCOCCCNc1c(CC)c(C)c(C#N)c2nc3ccccc3n12`, `COCCCn1c(N)c(C(=O)OC(C)COC)c2nc3ccccc3nc21` (stereo not shown) is higher in “hERG current change (%, negative = inhibition) at 10uM” value: -42.3% for the first, 0.737% for the second.

Compared with `CC(C)CNC(=O)c1c(N)n(Cc2ccco2)c2nc3ccccc3nc12`, `COCCNC(=O)c1c(N)n(Cc2ccco2)c2nc3ccccc3nc12` is higher in “hERG current change (%, negative = inhibition) at 10uM” value: -14.1% for the first, -6.12% for the second.

Compared with `COCCOC(=O)c1c(N)n(Cc2ccco2)c2nc3ccccc3nc12`, `CCOC(=O)c1c(N)n(Cc2ccco2)c2nc3ccccc3nc12` is lower in “hERG current change (%, negative = inhibition) at 10uM” value: -56.7% for the first, -61.9% for the second.

Compared with `COCCOC(=O)c1c(N)n(Cc2ccccc2)c2nc3ccccc3nc12`, `COCCOC(=O)c1c(N)n(Cc2ccc(OC)cc2)c2nc3ccccc3nc12` is lower in “hERG current change (%, negative = inhibition) at 10uM” value: -36.5% for the first, -75.4% for the second.

Compared with `Cc1cccc(-n2cnc3c(c2=O)c2nc4ccccc4nc2n3Cc2ccco2)c1`, `Cc1cc(C)cc(-n2c3nc4ccccc4nc3c3c(=O)n(Cc4ccco4)cnc32)c1` is higher in “hERG current change (%, negative = inhibition) at 10uM” value: -63.7% for the first, 6.26% for the second.

First: CC(C)OC(=O)c1c(N)n(Cc2ccco2)c2nc3ccccc3nc12
Second: COCC(C)OC(=O)c1c(N)n(Cc2ccco2)c2nc3ccccc3nc12 (stereo not shown)
The “hERG current change (%, negative = inhibition) at 10uM” value of the first is higher: -31.4% for the first, -55.7% for the second.

Going from `Cc1ccc(Cn2c(C)nc3c(c2=O)c2nc4ccccc4nc2n3Cc2ccco2)cc1` to `CC(C)(C)OC(=O)c1c(N)n(Cc2ccco2)c2nc3ccccc3nc12`, the “hERG current change (%, negative = inhibition) at 10uM” value falls from 5.72% to -5.55%.

Going from `COC(=O)C1=C(C)Nc2ncnn2C1c1ccco1` (stereo not shown) to `COCC(C)OC(=O)c1c(N)n(CC(C)C)c2nc3ccccc3nc12` (stereo not shown), the “hERG current change (%, negative = inhibition) at 10uM” value falls from 6.44% to -67.8%.

Compared with `COc1ccc(-c2nc(C#N)c(N3CCC(C(N)=O)CC3)o2)cc1OC`, `COCCNC(=O)c1cccc(OC2CCN(Cc3ccc(C(C)C)cc3)CC2)c1` is lower in “hERG current change (%, negative = inhibition) at 10uM” value: -10.3% for the first, -70.7% for the second.

First: COCCN(CC(=O)Nc1cccc(C)c1C)C(=O)c1cc(-c2cccs2)nn1-c1ccccc1
Second: COCCNC(=O)c1cccc(OC2CCN(Cc3ccccc3OC(F)F)CC2)c1
The “hERG current change (%, negative = inhibition) at 10uM” value of the first is lower: 1.14% for the first, 2.5% for the second.

Going from `CCCCOc1ccc(CSc2n[nH]c(C)n2)cc1` to `Clc1ccc(CO/N=C/c2cccs2)cc1`, the “hERG current change (%, negative = inhibition) at 10uM” value rises from -1.41% to 12.4%.

First: CCOC(=O)c1oc2ccc(/C=N/O)c(Cl)c2c1C
Second: COCCNC(=O)c1cccc(OC2CCN(Cc3ccc(Cl)c(F)c3)CC2)c1
The “hERG current change (%, negative = inhibition) at 10uM” value of the first is higher: 37.3% for the first, -37.5% for the second.

Compared with `O=C(CSc1cccc[n+]1[O-])Nc1ccc(C(F)(F)F)cc1[N+](=O)[O-]`, `COCCNC(=O)c1cccc(OC2CCN(Cc3ccc(OC(F)F)cc3)CC2)c1` is lower in “hERG current change (%, negative = inhibition) at 10uM” value: 4.31% for the first, -73.5% for the second.
